# Screening results deposited in PubChem BioAssay by National Center for Advancing Translational Sciences (NCATS).
# TDP1 block: TDP1 (human) enzyme inhibition | Q9NUW8 | recombinant TDP1, AlphaScreen DNA substrate cleavage | Potency, µM (highest dose often 130 µM), for the others: at the highest dose activity change, negative = inhibition, actives largely listed as inhibitors | 350,000 tested, 0.28% active | AID 485290; also: potency is read from the fitted curve at half-maximal effect; % is scaled to controls: 0 for no effect and ±100 for the full control effect; nearly all actives have a fitted effect of over 40% in size
# Target sequence (Q9NUW8 whole entry, looked up): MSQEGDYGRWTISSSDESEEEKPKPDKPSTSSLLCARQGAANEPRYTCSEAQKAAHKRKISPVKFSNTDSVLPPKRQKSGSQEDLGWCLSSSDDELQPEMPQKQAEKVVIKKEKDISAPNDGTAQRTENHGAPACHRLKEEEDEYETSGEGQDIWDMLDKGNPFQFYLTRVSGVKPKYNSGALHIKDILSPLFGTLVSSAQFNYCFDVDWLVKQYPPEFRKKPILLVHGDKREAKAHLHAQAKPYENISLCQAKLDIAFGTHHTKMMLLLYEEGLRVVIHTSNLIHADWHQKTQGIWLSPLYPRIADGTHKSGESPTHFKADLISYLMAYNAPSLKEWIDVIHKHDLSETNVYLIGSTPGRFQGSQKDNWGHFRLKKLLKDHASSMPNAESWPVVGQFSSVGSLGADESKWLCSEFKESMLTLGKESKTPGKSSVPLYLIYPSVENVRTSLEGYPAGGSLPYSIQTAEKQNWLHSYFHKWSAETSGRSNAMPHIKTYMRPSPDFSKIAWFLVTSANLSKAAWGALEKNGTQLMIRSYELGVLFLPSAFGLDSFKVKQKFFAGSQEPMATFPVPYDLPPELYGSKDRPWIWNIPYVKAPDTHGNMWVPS
#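 E. coli-derived human Tdp1, 1 nM final. Cpd preinc 15 min RT; substrate 15 nM final, 5 min RT; AS bead mix 10 ug/ml final, 10 min RT. Signal loss = tyrosine-FITC cleavage. No-enzyme wells = max signal.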
# DT40 TDP1 no CPT: qHTS for Inhibitors of human tyrosyl-DNA phosphodiesterase 1 (TDP1): qHTS in cells in absence of CPT; DT40 Tdp1-/- hTDP1 cells, no CPT, ATP luminescence, 48 h; 420,000 tested, 15% active; Potency, µM (titrated, usually from 46.2 µM), for inactives: top-dose activity change, negative = growth inhibition, usual class: inhibitors; also: potency is read from the fitted curve at half-maximal effect; % is scaled to controls: 0 for no effect and ±100 for the full control effect; nearly all actives have a fitted effect of over 55% in size
#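 Growth kinetics read by CellTiter-Glo luminescence after ≥48 hr at 37 °C. Cells: DT40 Tdp1-/- stably carrying human TDP1, 400 per well, compound exposure in the absence of CPT (DMSO vehicle).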
# TGFb SMAD3 inh: TGF-b pathway inhibition; HepG2 CAGA-GFP TGF-b/SMAD3 reporter, GFP fluorescence, 18 h; TGF-beta stimulated, 500 pg/mL final; Potency, µM (series often up to 46.1 µM), inactives show top-dose activity, negative = inhibition, most hits filed as inhibitors; 410,000 tested, 1.2% active; AID 588855; also: potency is read from the fitted curve at half-maximal effect; % is scaled to controls: 0 for no effect and ±100 for the full control effect; nearly all actives have a fitted effect of over 65% in size
#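 HEPG2 CAGA-GFP cells (1000/well, DMEM with 1% FBS) were pre-incubated 2 h at 37 degrees C, given compound by pin tool, then stimulated with TGF-beta at 500 pg/mL final for 18 h before per-cell GFP fluorescence imaging.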
# IL1B secr inh: blocks inflammasome-driven IL-1 beta release; THP-1 LPS/ATP IL-1B secretion, AlphaLISA, 16 h; stronger effect = lower value; activity change, % at 57.5 µM; 360,000 tested, 4.7% active; in the data active = activity change below about -50%; inconclusive = mostly about -30% to -49%; also: % is scaled to controls: 0 for no effect and ±100 for the full control effect
#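 Secreted IL-1B measured by AlphaLISA bead assay after 16 h compound exposure of THP-1 cells; compounds (final up to 57.5 uM) added 1 h before LPS (250 ng/mL) and ATP (1.25 mM) stimulation; lower signal means less secretion.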
# DT40 TDP1 CPT: DT40-hTDP1 cell growth loss with CPT; AID 686979; 420,000 tested, 12% active; chicken DT40 Tdp1-/-;hTDP1 cells + 20 nM CPT, ATP luminescence, 48 h; Potency, µM (titrated, usually from 46.2 µM), for inactives: at the top dose activity change, negative = growth inhibition, hits mostly inhibitors; also: potency is read from the fitted curve at half-maximal effect; % is scaled to controls: 0 for no effect and ±100 for the full control effect; nearly all actives have a fitted effect of over 55% in size
#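 Chicken DT40 Tdp1-/- cells stably complemented with human TDP1 were seeded at 400 cells/well in medium containing 20 nM camptothecin, exposed to pin-transferred compounds, and grown at 37 °C for at least 48 hr. Viability was read as ATP luminescence.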
# HepG2 viability: HepG2 cytotoxicity, counter-screen for TGF-b inhibitors; 410,000 tested, 0.76% active; HepG2 CAGA-GFP viability, ATP luminescence, 18 h; Potency, µM (doses to about 46.1 µM), inactives show top-dose activity change, negative = cytotoxicity, usual class: cytotoxic; also: potency is read from the fitted curve at half-maximal effect
#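 CellTiter-Glo luminescence gave cytotoxicity after 18 hours at 37 degrees C. The cells were HepG2 CAGA-GFP in 1% FBS DMEM, stimulated with 500 pg/mL TGF-beta after compound addition. %Activity was normalised to no-cell wells (complete cell-killing) and DMSO (no toxicity), and curves were fitted and classified.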
# Starred values were filed as active, the others as inactive; ? = inconclusive; . = no result given; ! = a repeat was not active; [ ] = dose if it differs, or a comment. The list is not random: actives were taken first. Their share in the collection is about 19%. Unless noted, calls follow the shape of the dose curve; as a rule, active = well fitted curve in the direction sought with a large enough effect; inconclusive = small, poorly fitted or top-dose-only effect, or another doubt; inactive = no such curve, though single readings can be large; an effect the other way counts as inactive or inconclusive.
SMILES,TDP1 block,DT40 TDP1 no CPT,TGFb SMAD3 inh,IL1B secr inh,DT40 TDP1 CPT,HepG2 viability
CC(Oc1ccccc1)C(=O)OCc1cc(=O)n2nc(C(C)C)sc2n1 (stereo unspecified),3%,0%,-17%,.,-22%,-21%
O=C(Nc1cccc(Cl)c1)NC1(C(=O)NCc2cccs2)CCCCC1,6%,26µM*,-14%,-5,21µM*,-29%
Cc1nc2c(-c3ccccc3)c(C)nn2c(C)c1CCC(=O)Nc1ccccc1F,-1%,?,?,.,18µM*,-1%
COc1ccc(C2Nc3ccccc3C(=O)N2CCc2ccccc2)cc1COc1ccc(NC(C)=O)cc1 (stereo unspecified),1%,.,.,.,.,.
NC(=O)Cc1nc(-c2ccccc2)cs1,5%,5%,-18%,-2,1%,3%
O=C1C=C(NCCc2cc(Br)c(O)c(Br)c2)C(=O)c2ncccc21,.,2.1µM*,?,-105*,1.2µM*,7.1µM*
CCCOP(=O)(c1ccccc1)c1ccccc1,-1%,?,1%,14,21µM*,6%
O=S(=O)(NC1CC1)c1ccc(S(=O)(=O)N(Cc2ccccn2)C2CCCC2)cc1,4%,-18%,1%,4,0%,-1%
Cc1ccc(OCC(=O)N(C)CC(=O)NCc2ccco2)c(Br)c1,32µM*,-29%,-19%,4,4%,-3%
COc1cc(CNc2ncnc3c2ncn3[C@H]2CN(Cc3cc(OC)c(OC)c(OC)c3)C[C@@H](CO)O2)cc(OC)c1OC,.,-25%,2%,18,-24%,-19%
CCOC(=O)Cn1c(CN2CCN(c3ccc(OC)cc3)CC2)nc2c1c(=O)[nH]c(=O)n2C,4%,-20%,3%,.,-2%,2%
COCCn1c(-c2ccc(Br)cc2)csc1=Nc1cccnc1,6%,18µM*,?,-78*,16µM*,-6%
O=C(Nc1ccc(C(F)(F)F)cc1)N1CCC(N2CCCCC2)CC1,4%,-20%,.,.,?,-18%
CC(=O)c1ccsc1B(O)O,5%,-8%,-11%,.,-24%,-2%
O=C1CSC(c2cn(-c3ccccc3)nc2-c2ccccc2)N1Cc1ccco1 (stereo unspecified),-6%,18µM*,?,-24,?,1%
COc1cc2[nH]c(=O)n(CCCCCC(=O)NCCc3ccccc3)c(=O)c2cc1OC,3%,-14%,?,.,-16%,-9%
NNC(=O)CSc1nnnn1-c1ccccc1,6%,-5%,14%,74,-4%,-1%
Cc1nn(-c2cccc(Cl)c2)c2c1C(c1cccnc1)C(C#N)=C(N)O2 (stereo unspecified),12%,?,?,4,?,-31%
CN(c1ccccc1)S(=O)(=O)c1cc(C(=O)Nc2ccccc2N2CCOCC2)ccc1Cl,.,9.2µM*,-17%,?,16µM*,-25%
O=C(O)CCC(=O)Nc1ccc(-c2nnc(-c3ccco3)o2)cc1,2%,1%,-12%,1,4%,6%
CN1CCN(C(c2cccc(Br)c2)c2sc3nc(-c4ccco4)nn3c2O)CC1 (stereo unspecified),0%,-22%,-2%,.,4%,-13%
CC[C@]12c3[nH]c4ccc(Cl)cc4c3CCN1C(=O)[C@@H](CC(=O)NCCCN(C)C)C[C@@H]2C(=O)N1CCN(C(=O)c2ccco2)CC1,0%[56.1 µM],-8%,-1%,24,10%,-4%
CSc1ccc(/C=N/Nc2nc(C)cc(=O)[nH]2)cc1,5%,-2%,-2%,-18,6%,-1%
COc1cccc(NC(=O)Nc2cccs2)c1,1%[56.1 µM],?,-9%,5,?,-27%
CCN(CC)c1ccc(NC(=O)CN2C(=O)c3cccnc3Oc3ccccc32)c(C)c1,9%,16µM*,-4%,.,16µM*,-27%
SMILES,TDP1 block,DT40 TDP1 no CPT,TGFb SMAD3 inh,IL1B secr inh,DT40 TDP1 CPT,HepG2 viability
CCOc1ccc(-c2nnc3ccc(SCc4ccc(C(=O)OC)o4)nn23)cc1,-9%,16µM*,-5%,-15,?,-8%
COC(=O)c1c(C)oc2ccc(N(C(=O)c3ccncc3)S(=O)(=O)c3ccccc3)cc12,6%,23µM*,-17%,0,?,-1%
CCc1ccc2ncc(S(=O)(=O)c3ccc(C)c(C)c3)c(N3CCCC3)c2c1,-2%,15µM*,?,-25,23µM*,18%
CC(=O)c1sc2c(c1OC(=O)c1ccc(Cl)cc1Cl)c(=O)n(-c1ccccc1)c(=S)n2-c1ccccc1,3%,21µM*,?,-60*,?,-35%
COc1cccc(C(C(=O)NC2CCCC2)N(C(=O)CNC(=O)c2ccco2)c2cccnc2)c1 (stereo unspecified),13%,-10%,18%,8,1%,-8%
Nc1ccn(C2OC(CO)C(O)C2O)c(=O)n1 (stereo unspecified),8%[56.1 µM],0.012µM*!,.,.,0.016µM*!,.
CC1(C(=O)NCCC(F)(F)F)Cc2c(-c3ccccc3)ccnc2O1 (stereo unspecified),.,5.8µM*,16%,0,6.5µM*,-18%
Cc1ccccc1/C(=N\S(=O)(=O)c1ccc(Br)cc1)Nc1ccccc1,.,15µM*,-1%,-6,?,-24%
COc1ccc(N2C(=O)CC(Sc3nc4ccccc4s3)C2=O)cc1 (stereo unspecified),1%,3.7µM*,12%,9,2.9µM*,12%
CCn1c(CN(C)c2ccccc2)nc2ccccc21,.,?,-11%,-17,?,-8%
CC(C)=NNc1cnnc2ccc([N+](=O)[O-])cc12,.,13µM*,?,33,13µM*,0%
COC(=O)c1ccc(N2C(=O)CC(Sc3n[nH]c(C)n3)C2=O)cc1 (stereo unspecified),4%,5.2µM*,0%,15,2.1µM*,-28%
CC1CCCCN1Cc1c(O)ccc2c(=O)c(-c3nc4ccccc4s3)c(N)oc12 (stereo unspecified),1%,23µM*,?,-30,?,-25%
CC(C)(CO)[C@H](O)C(=O)NCCCO,9%[21 µM],.,.,.,.,.
